Experimental data as given in PubChem BioAssay AID435003 (Sanford-Burnham Center for Chemical Genomics, 2010).
The campaign covered roughly 330,000 compounds. About 1,700 (0.52%) were called active. The sample as a whole holds a higher share of actives than the screen did. A number with no mark means an inactive call. Rule as the data show it: active = inhibition above about 50%; inactive = the rest.

assay: lowers stimulated NF-kB reporter luminescence – cell-based, uHTS, TCR NF-kB activation inhibitor project, primary screen (AID 435003); conditions: Jurkat, PMA/ionomycin-induced NF-kB luciferase reporter, at 4 µM, stronger effect = higher value

| SMILES | inhibition |
| --- | --- |
| CCCC(=O)Nc1nc2ccc(NC(=O)c3c(F)c(F)c(OC)c(F)c3F)cc2s1 | 57.8% (active) |
| COc1ccc(CNS(=O)(=O)c2ccc(-c3cnc(C4CC4)o3)cc2)cc1 | 18.4% |
| COc1cc(C(=S)NC2CCCCC2)ccc1O | -4.8% |
| Cc1c(/C=N\NC(=O)c2cc3ccccc3o2)c2ccccc2n1C | 67.3% (active) |
| CCOc1ccccc1CNS(=O)(=O)c1cc(-c2cc(C)no2)ccc1C | 18% |
| CC/C(=N\NC(=O)c1c(C)nc2ccccn12)c1ccc(Cl)cc1 | -10.6% |
| COc1cc(NS(=O)(=O)c2ccc(NC(=O)c3ccc([N+](=O)[O-])cc3)cc2)ncn1 | 14.9% |
| COc1ccc(Br)cc1/C=N/NC(=O)c1cccc(S(=O)(=O)N2CCOCC2)c1 | 5.13% |
| CC(=O)c1ccc(Oc2cc(C)nc(-n3nc(C)cc3C)n2)cc1 | 51.8% (active) |
| Cc1ccc(-c2cc(=O)c3ccc(F)cc3[nH]2)cc1 | 14.5% |
| COc1ccccc1NC(=O)C1CCCN1S(=O)(=O)c1ccc(Cl)cc1 (stereo not drawn) | -8.88% |
| CC(C)(C)c1ccc(OC2=CS(=O)(=O)c3ccccc32)cc1 | -29.9% |
| Cc1ccc(-n2c(C)cc(/C=N/Nc3ccc([N+](=O)[O-])cn3)c2C)c(C)c1 | 15.1% |
| Cc1cccc(NC(=O)c2cc(S(=O)(=O)N3CCC4(CC3)OCCO4)ccc2F)c1 | 4.99% |
| CC(C)n1c(-c2ccncc2)n[nH]c1=S | 11.1% |
| CC1(C(=O)O)CCC(C(=O)Nc2ccc(Cl)c(Cl)c2)C1(C)C (stereo not drawn) | -8.65% |
| Cc1cc(C(=O)N/N=C/c2ccccn2)c2ccccc2n1 | 3.68% |
| O=C(N/N=C/c1cccc(O)c1)c1cc2c(ccc3ccccc32)o1 | 7.99% |
| Cn1nccc1C(=O)NC1CCCc2c1cnn2-c1ccc(F)cc1F (stereo not drawn) | 71% (active) |
| COc1cc2c(cc1OC)CN(C(=O)c1cc(=O)c3ccccc3o1)CC2 | 50.7% (active) |
| CCOc1cc(C(=O)N2CCc3cc(OC)c(OC)cc3C2)ccc1OC(F)F | 78.8% (active) |
| COC(=O)C1=C(C(=O)OC)[C@@H]2N(C)c3ccccc3[C@@]23C[C@@H](C(=O)OC)N(C(=O)c2ccco2)C3=N1 | 18.3% |
| O=S(=O)(NCCc1ccc(F)cc1)c1cccc2cccnc12 | 2.69% |
| COc1ccc(NC(=O)CN2C(=O)COc3ccc(S(=O)(=O)N4CCOCC4)cc32)c(OC)c1 | 0.923% |

| SMILES | inhibition |
| --- | --- |
| COc1ccc(CCNC(=O)c2cnc(Cl)c(Cl)c2)cc1 | -35.5% |
| CC(=O)Nc1ccc(Nc2cc(C)nc(Nc3ccc(NC(C)=O)cc3)n2)cc1 | -8.27% |
| Oc1ccc(Br)cc1/C=N/Nc1ccccn1 | 32.4% |
| COC(=O)c1ccc(C(=O)Nc2cc(Cl)ccc2Cl)cc1NC(=O)c1ccccc1C | -2.99% |
| O=C(/C=C/c1ccc([N+](=O)[O-])o1)NNC(=O)c1ccc(F)cc1 | 75.6% (active) |
| COCc1cc(C)nc(Nc2cc(C)ccc2C)c1C#N | 6.05% |
| CCN(CC(=O)Nc1ccc(OC)cc1)C(=O)CSCc1ccc(C)cc1 | -16.5% |
| Cc1ccc(C)c(NS(=O)(=O)c2cc(Br)cnc2N)c1 | -1.35% |
| CC1=Nn2c(nnc2-c2ccccc2)SC1 | -7.08% |
| CCCOc1ccccc1C1CC(=O)Nc2cc3c(cc21)OCO3 (stereo not drawn) | 58.3% (active) |
| Cc1cc(C)n(-c2ccc(C(=O)O)cc2[N+](=O)[O-])n1 | -2.8% |
| CCOc1ccccc1N1CCN(C(=O)COc2ccc3c(C)cc(=O)oc3c2)CC1 | 26.6% |
| C[C@H](NC(=O)c1ccccc1Cl)C(=O)OCCOc1cccc(Cl)c1 | -1.51% |
| COc1ccc2[nH]c3nc(SCC(=O)NC4CC4)nnc3c2c1 | -17.7% |
| Cc1ccc2c(=O)oc(N(C)C)nc2c1 | 1.31% |
| CSc1nc2ccc(NC(=O)c3c(F)cccc3F)cc2s1 | -93.5% |
| CC(C)CC(=O)Nc1nnc(S(=O)(=O)N(C)c2ccc(Cl)cc2)s1 | 1.22% |
| CN(c1ccccc1)S(=O)(=O)c1ccc(Cl)c(C(=O)OCC(=O)NCc2ccco2)c1 | -10.7% |
| CC1CC(C)CN(C(=O)CCNC(=O)Cn2cnc3ccccc3c2=O)C1 (stereo not drawn) | -7.78% |
| Nc1cccnc1Sc1ccccc1 | 3.25% |
| CC(=O)Nc1ccc(Nc2c3ccccc3nc3ccccc23)cc1 | 61.6% (active) |
| Cc1ccc(S(=O)(=O)c2nc(-c3cccs3)oc2NCc2cccnc2)cc1 | -3.33% |
| CSc1nc(-c2ccccc2)nc(C(Cl)Cl)n1 | 11% |
| COc1cccc(Oc2ccc(N)cc2)c1 | 0.758% |

| SMILES | inhibition |
| --- | --- |
| COCc1c(C(=O)N/N=C(\C)c2ccncc2)nnn1-c1nonc1N | -38.2% |
| CCN(CC)c1ccc(/C=N/NC(=O)c2cnccn2)c(O)c1 | 59.3% (active) |
| CCCC(=O)Nc1nc2ccc(NC(=O)c3cccnc3)cc2s1 | 40.8% |
| O=C(O)c1cc2c(cc1NC(=O)c1c(F)cccc1Cl)OCCCO2 | 17.5% |
| Cc1c(C)c(C)c(S(=O)(=O)N2CCC3(CC2)OCCO3)c(C)c1C | -2.3% |
| CC(C)(C)NS(=O)(=O)CC12CCC(CC1=O)C2(C)C (stereo not drawn) | -14% |
| N#Cc1ccccc1S(=O)(=O)N1CCN(C(=O)c2cc(-c3ccccc3)nn2-c2ccccc2)CC1 | 2.19% |
| COc1ccc(Cc2cc(-c3ccc(F)cc3)n[nH]c2=O)cc1 | -2.24% |
| Cc1ccc(S(=O)(=O)C2(S(=O)(=O)c3ccc(C)cc3)CCCC2)cc1 | 59.5% (active) |
| COc1ccc(C2=NN(c3nc4ccccc4s3)C(=O)C2)cc1 | -52% |
| NS(=O)(=O)c1ccc(N=Cc2ccc(Br)s2)cc1 | 3.07% |
| CCOC(=O)c1ccc(NC(=O)Cn2cnc3cc(C)c(C)cc32)cc1 | 66.1% (active) |
| Cc1cc(/C=N/n2cnnc2)c(C)n1-c1ccc2ncccc2c1 | 9.47% |
| Oc1ccc(/C=N/Nc2ccc(C(F)(F)F)cn2)cc1O | 59.5% (active) |
| CC1Sc2ccc(S(=O)(=O)CCC(=O)NCc3ccccc3Cl)cc2NC1=O (stereo not drawn) | 7.46% |
| CCCNC(=O)c1cnc(-c2ccccc2)nc1-c1ccccc1 | 17.2% |
| CC(C)c1ccc(-c2noc(C3CCCN(S(C)(=O)=O)C3)n2)cc1 (stereo not drawn) | -30.6% |
| N#CC1(C#N)C(C(=O)C23CC4CC(CC(C4)C2)C3)C12CCOCC2 (stereo not drawn) | 3.42% |
| O=C(O)/C=C/C(=O)NNc1ccc([N+](=O)[O-])cc1 | 9.38% |
| COc1ccc(C)c(Cn2c(-c3nonc3N)nc3ccccc32)c1 | 65.7% (active) |
| OC(CNCCc1ccc(Cl)cc1Cl)COc1ccccc1 (stereo not drawn) | 5.89% |
| C[C@@H]1C[C@@H]2O[C@H]2/C=C\C=C\C(=O)Cc2c(Cl)c(O)cc(O)c2C(=O)O1 | 56% (active) |
| N/C(=N\OC(=O)N1c2ccccc2Sc2ccccc21)c1ccc(Br)cc1 | 77% (active) |
| CCOc1ccc(C2C(C(=O)NC)=C(C)Nc3nc4ccccc4n32)cc1OC (stereo not drawn) | 6.25% |

| SMILES | inhibition |
| --- | --- |
| COc1ccccc1-n1nnnc1SCC(=O)NC(=O)Cc1ccccc1 | 4.18% |
| COc1ccc2c(CC(=O)N3CCc4cc(OC)c(OC)cc4C3)coc2c1 | 15.9% |
| O=C(c1ccc(OC2CCN(C(=O)c3cccnc3)CC2)cc1)N1CCCCCC1 | -2.83% |
| COc1ccc(CS(=O)/C(Cl)=C(/Cl)C(=O)Nc2ccc(OC)nc2)cc1 (stereo not drawn) | 99.4% (active) |
| Oc1c(Br)cccc1/C=N/Nc1c(F)c(F)c(F)c(F)c1F | 2.14% |
| Cc1ccc(S(=O)(=O)NC(=O)Nc2nc(-c3ccc(F)c(F)c3)cs2)cc1 | -14.8% |
| CC1(C)CC(CCC(=O)Nc2ccccc2Cl)C(=O)O1 (stereo not drawn) | 5.25% |
| CCc1ccc(NC(=O)Cn2nnc(C(=O)NCc3ccc(OC)cc3)c2N)cc1 | 13.8% |
| CC(=O)Nc1nonc1-c1nc2ccccc2n1Cc1ccccn1 | -4.81% |
| Cc1ccc(S(=O)(=O)N2CCCCC2)cc1NC(=O)CCNC(=O)c1ccccc1 | 1.31% |
| CN(NC(=O)c1ccccc1F)c1nc(C(F)(F)F)nc2ccccc12 | 35.5% |
| C=CCn1c(C)cc(C2=NNC(=NCC)SC2)c1C | 67.2% (active) |
| Cc1ccc(S(=O)(=O)N(C)C)cc1NC(=O)c1n[nH]c(=O)c2ccccc12 | -17.4% |
| CC[n+]1cc(C)ccc1/C=C/c1ccc(N(C)C)cc1 | 84.4% (active) |
| CCOC(=O)c1ccc(NC(=O)Cc2cccs2)cc1 | -42.6% |
| Cc1ccc(-n2ncc3c2CC(C)(C)CC3NC(=O)Cc2c(C)noc2C)cc1 (stereo not drawn) | 50.6% (active) |
| CC(C)Cc1cc(C(=O)Nc2cc(Br)ccc2O)no1 | -28.3% |
| Cc1cc(C)cc(NC(=O)N2CCC(NC(=O)c3ccc(F)cc3)CC2)c1 | -8.05% |
| C=C(C)C(=O)O[C@H]1C/C(C)=C\C(=O)/C=C(\C)[C@H](O)[C@@H]2OC(=O)C(=C)[C@@H]21 | 76.7% (active) |
| Cc1cccc(OCC(=O)NC2CC(C)(C)NC(C)(C)C2)c1 | 23.8% |
| CS(=O)(=O)N1CCN(C(=O)c2cc3ccccc3oc2=O)CC1 | 2.45% |
